Screening data from PubChem.
Hits are enriched below; roughly 7.5% of the tested compounds scored in any of these assays.
SMN2 splice enh: SMN2 splice variant enhancement; HEK293 SMN2-luciferase splicing reporter, luminescence, 30-36 h; Potency, µM (highest dose often 46.1 µM), inactives show top-dose activity change, positive = activation, most hits filed as activators; 2.8% of 210,000 active; AID 1458; also: % of control where 0% means no effect; nearly all actives have a fitted effect of over 55% in size
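HEK293 cells carry an SMN2 […]–luciferase reporter in which exon 7 inclusion puts luciferase in frame. Cells were plated 10-12 h before compound addition, then incubated 30-36 h at 37C. ONE-Glo luminescence was read; sodium butyrate at 4.5 mM final served as control.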
NPC1 prom act: NPC1 promoter activation. Potency, µM (titrated, usually from 9.22 µM), without a hit: top-dose activation, actives largely listed as activators. Huh7 NPC1 promoter luciferase reporter, 24 h. 2.4% of 320,000 active; also: % of control where 0% means no effect; nearly all actives have a fitted effect of over 60% in size
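Quantitative HTS used a cell-based reporter: Huh7 cells stably bearing the NPC1 promoter upstream of luciferase were treated with compounds for 24 h, and promoter activation was read as luminescence.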
ELG1 genotox: inducers of genotoxicity in HEK293T ELG1-luciferase cells; Potency, µM (titrated, usually from 46 µM), for inactives: at the highest dose activity change, positive = activation, actives largely listed as activators; HEK293T ELG1-luciferase reporter, luminescence, 16 h; 1.3% of 330,000 active; also: % of control where 0% means no effect; nearly all actives have a fitted effect of over 60% in size
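Quantitative HTS format in 1536-well plates. HEK293T ELG1-luciferase reporter cells receive test compound and are incubated 16 hr at 37 °C, 5% CO2; ONE-Glo added, 30 min room temperature, then luminescence read.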
FLuc counter: firefly luciferase modulation, counter-screen for miR-21 project; Potency, µM (highest dose often 57.5 µM), for the others: at the top dose activity change, negative = inhibition, usual class: inhibitors; purified FLuc, Km substrates, luminescence inhibition; AID 588342; 6.9% of 360,000 active; P08659;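 also: plate controls were vehicle for no effect and reference inhibitor for full effect; nearly all actives have a fitted effect of over 55% in size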
Target sequence (P08659 whole entry, looked up): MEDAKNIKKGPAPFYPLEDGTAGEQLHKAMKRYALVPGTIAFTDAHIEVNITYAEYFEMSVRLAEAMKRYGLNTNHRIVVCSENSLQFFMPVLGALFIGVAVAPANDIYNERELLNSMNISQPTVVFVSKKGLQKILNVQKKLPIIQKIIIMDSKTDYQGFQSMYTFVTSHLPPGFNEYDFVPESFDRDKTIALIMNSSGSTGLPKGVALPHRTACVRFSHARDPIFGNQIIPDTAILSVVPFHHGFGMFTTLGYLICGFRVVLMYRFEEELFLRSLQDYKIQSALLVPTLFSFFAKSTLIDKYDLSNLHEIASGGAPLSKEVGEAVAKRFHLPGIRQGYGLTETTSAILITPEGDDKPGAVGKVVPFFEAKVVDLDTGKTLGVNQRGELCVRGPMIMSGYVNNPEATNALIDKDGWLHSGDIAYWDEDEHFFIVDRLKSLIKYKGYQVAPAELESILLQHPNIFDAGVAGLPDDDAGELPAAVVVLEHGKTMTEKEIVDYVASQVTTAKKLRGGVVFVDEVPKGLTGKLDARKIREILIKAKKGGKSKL
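Biochemical qHTS of compounds, final roughly 60 µM downward over six points, against 10 nM purified firefly luciferase using Km concentrations of substrates (10 uM D-luciferin, 10 uM ATP) in Tris acetate pH 7.5 buffer; luminescence output.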
Rab9 prom act: activators of Rab9 promoter; Huh7 Rab9 promoter-luciferase reporter, luminescence, 24 h; 2.8% of 320,000 active; Potency, µM (series often up to 9.22 µM), inactives show at the top dose activation, negative = inhibition, usual class: activators; AID 485297; also: % of control where 0% means no effect; nearly all actives have a fitted effect of over 60% in size
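Cells were plated at 1500 per well in reduced-serum medium with 10% FBS and left 2 h. Compound in DMSO was then added for 24 h at 37 °C. Reporter signal was read by luminescence after 10 min with luciferase detection reagent.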
Luc counter: Kinase-Glo luciferase inhibition (counter-screen); Kinase-Glo luciferase, ATP luminescence, 8 min; Potency, µM (top dose mostly 38.3 µM), for the others: at the highest dose activity change, negative = inhibition, most hits filed as inhibitors; 0.28% of 200,000 active; AID 1379; also: % is scaled to controls: 0 for no effect and ±100 for the full control effect; nearly all actives have a fitted effect of over 60% in size
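Luminescence was the read-out, taken after 8-minute incubation at ambient temperature. Luciferase turned over luciferin with 10 uM ATP in imidazole pH 7.2 buffer containing KCl, MgCl2, Tween 20 and BSA.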
Active calls of the source: *; ? = inconclusive; · = no result shown; [ ] = another dose, or the depositor's remark. Calls follow the shape of the dose curve; as a rule, active = well fitted curve in the direction sought with a large enough effect; inconclusive = small, poorly fitted or top-dose-only effect, or another doubt; inactive = no such curve, though single readings can be large; an effect the other way counts as inactive or inconclusive. Potency is read from the fitted curve at half-maximal effect.

SMILES	SMN2 splice enh	NPC1 prom act	ELG1 genotox	FLuc counter	Rab9 prom act	Luc counter
COc1cc(C2Nc3cccc4cccc(c34)N2)ccc1O	·	?	-1.6%	13.5µM*	18.4%	·
COc1cc(CNc2ccc(N3CCCCC3)cc2)ccc1OCC(=O)NC(C)(C)C	·	-11.9%	0.9%	5.36µM*	-0.1%	·
COC(=O)CSc1ccc(-c2nc3ccc(C)cc3[nH]2)cn1	2.0%	-0.3%	?	2.69µM*	-1.5%	15.6%
Cc1ccc(C(=O)/C=C2/NC(=O)CS2)cc1	20µM*	24.6%	16.6%	6.75µM*	?	-3.1%
O=C1c2cccc3c(N4CCCCC4)ccc(c23)C(=O)N1CCO	9.6%	?	?	15.1µM*	?	1.6%
Cc1ccc(CN2CC(C(=O)Nc3ccncc3)CC2=O)cc1 (stereo unspecified)	·	-0.8%	-2.5%	-0.5%	14.9%	·
O=C(NCc1cccc(F)c1)c1ccc(CN2CC(=O)N3CCCCC3C2=O)cc1 (stereo unspecified)	·	·	·	-2.7%	·	·
CCOC(=O)c1ccc(NC(=O)CN2C(=O)C(C)SC(C)C2=O)cc1 (stereo unspecified)	7.9%	-0.8%	-2.0%	?	0.4%	0.7%
Cc1cc(C)cc(NS(=O)(=O)c2ccc(-c3cc(C)no3)cc2)c1	·	·	·	0.7%	·	·
COc1cc2[nH]c(C(=O)NCC3CCCO3)cc2c(OC)c1OC (stereo unspecified)	·	-4.2%	6.7%	5.4%	-0.7%	·
COc1cccc(OC)c1C(=O)Nc1nc(-c2ccccc2)cs1	·	-7.9%	-2.2%	1.4%	-4.9%	·
C/C(=N\N=c1/sc2ccccc2n1C)c1ccc(N2CCOCC2)cc1	11.9%	-2.3%	9.0%	2.39µM*	21.0%	-2.1%
O=C(/C=C/c1ccccc1)NC1CC2CCC1C2 (stereo unspecified)	?	22.0%	?	19µM*	17.3%	-0.1%
CC(=O)c1ccc(N2CCN(C(=O)CCC(=O)Nc3ccc4nc(N5CCCCC5)cc(C)c4c3)CC2)cc1	0.0%	·	·	?	·	·
CC(=O)c1ccc(Nc2ccc(-c3ccccc3F)nn2)cc1	7.08µM*	0.708µM*	?	4.78µM*	0.501µM*	-4.5%
O=C(Nc1ccc(OCc2ccccc2)cc1)Nc1ccccc1C(=O)NCCCN1CCOCC1	·	1.3%	6.2%	19µM*	4.6%	·
CCn1c(=NC(=O)c2ccc3c(c2)OCCO3)sc2c(C)ccc(OC)c21	·	·	·	1.9µM*	·	·
CCOC(=O)c1ccccc1NC(=O)N1CCN2CCCCC2C1 (stereo unspecified)	·	·	·	-4.3%	·	·
COc1cc(-c2nnc(CSc3nnc(N)s3)o2)cc(OC)c1OC	19.8%	-1.6%	7.3%	1.5%	-2.2%	1.3%
CC1=NN(c2nc(-c3ccc(C)cc3)cs2)C(=O)C1N=Nc1cccc(O)c1 (stereo unspecified)	-41.1%	2.1%	-12.8%	?	-6.4%	-4.3%
COc1ccc(/C=C2\Oc3cc(OCC(N)=O)ccc3C2=O)cc1OC	·	-5.3%	3.4%	12µM*	6.7%	·
CC(=O)c1ccccc1NS(=O)(=O)c1cc2c(cc1C)NC(=O)CO2	·	·	·	-3.2%	·	·
COc1cccc(-c2nn(C)c3sc(C(=O)NCc4ccc(C)o4)cc23)c1	15.8µM*	11.6%	-17.5%	2.0%	6.9%	16.0%
Cc1ccc(-n2c(C)cc(/C=N/NC(=O)c3ccncc3)c2C)c(C)c1	-9.6%	-4.7%	-4.4%	12µM*	8.3%	-2.3%
O=C(N/N=C/c1ccccn1)c1ccc([N+](=O)[O-])cc1	4.2%	-1.5%	8.8%	19µM*	5.1%	-3.5%
SMILES	SMN2 splice enh	NPC1 prom act	ELG1 genotox	FLuc counter	Rab9 prom act	Luc counter
CCOC(=O)C1CCCN(C(=O)c2cc(Nc3ccc(OC)cc3OC)nc3ccccc23)C1 (stereo unspecified)	-2.6%	9.8%	-7.9%	9.53µM*	10.2%	-0.2%
Brc1cc2c(cc1/C=N/Nc1nc3ccccc3s1)OCO2	?	?	18.4µM*	-19.1%	?	-5.4%
Cc1ccc(CNC(=O)NC23CC4CC(CC(C4)C2)C3)cc1	-20.5%	-0.9%	-1.7%	-0.7%	-3.5%	-0.3%
CCCc1nc2sc3c(c2c(=O)[nH]1)CCCC3	·	-1.6%	0.5%	?	1.0%	-2.4%
CCN(CC(=O)NC1CCS(=O)(=O)C1)S(=O)(=O)c1ccccc1Cl (stereo unspecified)	·	1.1%	3.3%	3.9%	6.2%	·
Cc1ccc(C(=O)Nc2ccc3cn[nH]c3c2)cc1S(=O)(=O)N1CCCCC1	0.6%	?	14.7%	21.3µM*	?	-6.6%
COc1ccc(S(=O)(=O)Nc2ccc(-c3ccc(N4CCCC4)nn3)cc2)cc1C	·	0.6%	1.9%	-3.4%	2.2%	·
CSc1cccc(NC(=O)/C=C/c2ccco2)c1	45.3%	12.9%	?	19µM*	?	-4.4%
COc1ccc(N2CC(NC(=O)c3ccc(S(=O)(=O)N4CCCCC4)cc3)CC2=O)cc1 (stereo unspecified)	·	·	·	-6.5%	·	·
CC(=O)Nc1cccc(NC(=O)c2c(-c3ccccc3)c(-c3ccccc3)nn(C)c2=O)c1	-0.7%	·	·	-12.7%	·	·
Cc1noc(C)c1C(=O)Nc1nc2ccc(S(C)(=O)=O)cc2s1	·	?	?	1.07µM*	?	·
CN1CCN(c2ccc(-c3ccnn3C(=O)Nc3ccccc3)cc2)CC1	10µM*	?	?	16.9µM*	3.55µM*	-7.7%
O=C(/C=C/c1ccccc1)NC(=S)NNC(=O)Cc1cccs1	12.6µM*	6.6%	1.4%	-3.2%	16.5%	-1.2%
COc1cccc(-c2oc3ccc(C)cc3c(=O)c2O)c1	10µM*	·	·	2.69µM*	·	·
CC12CCC(C(=O)Nc3nccs3)(OC1=O)C2(C)C (stereo unspecified)	6.3%	0.7%	1.0%	1.6%	2.0%	4.7%
Cc1ccc(OCC(=O)NNC(=S)NC(=O)C(C)(C)C)c(Br)c1	-47.4%	0.7%	4.1%	26.9µM*	5.4%	3.3%
C=CCOc1ccc(/C=C2\SC(N)=NC2=O)cc1OC	·	-2.2%	?	10.7µM*	-11.5%	·
Cc1ccc(Nc2c([N+](=O)[O-])ccc3nonc23)cc1C	·	-4.9%	5.2%	-0.1%	3.6%	·
O=[N+]([O-])c1ccc(Nc2ccc(F)cc2)cc1	·	-0.9%	-1.9%	-2.9%	1.9%	·
COc1ccc(OCc2cc(C(=O)N(C)C3CCOC3)no2)c(Cl)c1 (stereo unspecified)	·	2.3%	12.4%	?	8.8%	·
C/C=C\C=C/C(=O)Nc1cccc(C2=NOC3(C2)C[C@@H](C(N)=O)N(C(=O)C2(C)CC2)C3)c1 (stereo partly specified)	·	5.4%	7.0%	15.1µM*	3.6%	·
CCCn1c(=O)c2ccccc2n2c(SCc3nc4ccccc4s3)nnc12	?	3.4%	?	10.7µM*	?	-4.7%
Cc1sc(N/N=C/c2cccnc2)nc1-c1ccccc1	?	-2.3%	-1.0%	16.9µM*	4.2%	-9.5%
O=[N+]([O-])c1ccc(NNC(=S)Nc2ccc(F)cc2)cc1	-55.1%	21.9%	7.2%	19µM*	12.7%	-12.0%
CC(=O)c1cc2c(cc1NS(=O)(=O)c1ccccc1)OCO2	-16.6%	11.7%	16.4µM*	3.4%	20.1%	1.3%
